Most compounds without a hit are left out; they make up all but 0.57% or so of the library.
IMPase Li cell: qHTS Assay for Identifying the Cell-Membrane Permeable IMPase Inhibitors: Potentiation with Lithium; Potency, µM (highest dose often 59.4 µM), usual class: inhibitors; hit rate 0.35% among 210,000; CHO-M1 cells, IP1 TR-FRET (IP-One), carbachol + lithium;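 also: IP1 builds up when IMPase is blocked and the TR-FRET signal falls; nearly all actives have a fitted effect of over 50% in size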
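CHO cells stably expressing M1 receptor (2000/well, cultured 16–30 h) treated 30 min at 37C with compound plus low lithium. Cytosolic IP1 by TR-FRET (665/620 ratio and 620 channel) after 10 min lysis; AC50 by Hill fit.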
IMPase inh: qHTS Assay for Identifying the Cell-Membrane Permeable IMPase Inhibitors | CHO-M1 cells, IP1 accumulation, HTRF TR-FRET ratio | 120,000 tested, under 10 active | Inositol monophosphatase 1 (Rattus norvegicus), P97697 | inhibition (IP1 accumulation), % at 46.1 µM; active = well fitted curve in the direction sought with a large enough effect in the signal ratio, not every such curve was filed as active; inconclusive = small, poorly fitted or top-dose-only effect, or a change in a side signal; inactive = no such curve, though single readings can be large or run the other way; the % refers to the signal ratio;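 also: cells stimulated with carbachol in lithium chloride buffer; higher means more IMPase inhibition seen as more IP1 and lower FRET ratio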
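Carbachol-driven Gq signalling in CHO-M1 cells (2000/well) generates IP1. Compounds that block IMPase raise IP1 and so reduce the FRET signal from Eu-anti-IP1 and d2-IP1 after a 10 min room-temperature lysis.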
12-hLO inh: qHTS Assay for Inhibitors of 12-hLO (12-human lipoxygenase); Polyunsaturated fatty acid lipoxygenase ALOX12 (Homo sapiens), P18054; purified 12-hLO, xylenol orange hydroperoxide absorbance; Potency, µM (top dose mostly 57.1 µM), hits mostly inhibitors; hit rate 0.12% among 150,000; AID 1452, 2008; also: nearly all actives have a fitted effect of over 55% in size
Target sequence (P18054 whole entry, looked up): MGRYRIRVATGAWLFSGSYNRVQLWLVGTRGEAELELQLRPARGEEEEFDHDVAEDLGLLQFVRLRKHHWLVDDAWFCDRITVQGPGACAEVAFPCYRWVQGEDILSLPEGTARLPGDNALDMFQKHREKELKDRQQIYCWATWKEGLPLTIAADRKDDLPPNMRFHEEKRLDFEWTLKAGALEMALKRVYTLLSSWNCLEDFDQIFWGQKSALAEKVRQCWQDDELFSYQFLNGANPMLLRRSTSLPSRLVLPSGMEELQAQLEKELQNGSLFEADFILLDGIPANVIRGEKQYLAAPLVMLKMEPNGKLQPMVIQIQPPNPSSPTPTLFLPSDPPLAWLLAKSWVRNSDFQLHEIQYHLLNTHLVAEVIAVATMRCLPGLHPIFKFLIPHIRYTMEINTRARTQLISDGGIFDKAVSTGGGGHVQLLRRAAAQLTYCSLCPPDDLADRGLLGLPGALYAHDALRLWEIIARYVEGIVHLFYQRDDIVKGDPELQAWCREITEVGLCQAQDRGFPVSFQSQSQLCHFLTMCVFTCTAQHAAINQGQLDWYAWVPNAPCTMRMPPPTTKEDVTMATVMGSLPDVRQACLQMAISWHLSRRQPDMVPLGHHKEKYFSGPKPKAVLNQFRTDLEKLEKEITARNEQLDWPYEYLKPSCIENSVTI
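Hydroperoxide output read as Fe(III)-xylenol orange absorbance, 573-to-405 nm ratio, after 30 min reaction with 40 uM arachidonic acid. Enzyme: 150 nM purified human 12hLO, 15 min compound preincubation; 25 mM Hepes pH 7.0, room temperature.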
ALOX15B inhib: qHTS Assay for Inhibitors of 15-hLO-2 (15-human lipoxygenase 2); Polyunsaturated fatty acid lipoxygenase ALOX15B (Homo sapiens), O15296; hit rate 0.56% among 110,000; Potency, µM (series often up to 57.1 µM), usual class: inhibitors; purified 15hLO-2, xylenol orange hydroperoxide absorbance; also: nearly all actives have a fitted effect of over 60% in size
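Purified human 15hLO-2 (50 nM final) preincubated with compounds 15 min at room temperature in 25 mM Hepes pH 7.5, 0.01% Triton X-100, then 45 uM arachidonic acid added for 90 min; hydroperoxide detected via ferrous/xylenol orange, 573/405 nm absorbance ratio.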
Numbers stand for hits; . = inactive; ? = inconclusive; / = not tested or not shown; ! = not active in a repeat; [ ] = remark or other dose. Unless noted, calls follow the shape of the dose curve; as a rule, active = well fitted curve in the direction sought with a large enough effect; inconclusive = small, poorly fitted or top-dose-only effect, or another doubt; inactive = no such curve, though single readings can be large; an effect the other way counts as inactive or inconclusive.

SMILES	IMPase Li cell	IMPase inh	12-hLO inh	ALOX15B inhib
C=C[C@@H]1CN2CC[C@H]1CC2[C@H](O)c1ccnc2ccccc12 (stereo partly specified)	.	/	/	/
N#CC(C#N)=Cc1cc(O)c(O)c(O)c1	.	.	?	?
CC1=C(O)C(=O)C=C2C1=CC=C1[C@]2(C)CC[C@@]2(C)C3C[C@](C)(C(=O)O)CC[C@@]3(C)CC[C@@]12C (stereo partly specified)	.	/	?	3.98µM
c1ccc([Se]c2c(-c3ccccc3)[se]c3ccccc23)cc1	5.62µM	/	.[0.00818 µM]	.[0.0915 µM]
O=S(=O)(NCCO)c1cc[c]([Sb])cc1	.	/	/	/
N#C/C(=C\c1ccc(O)c(O)c1)C(N)=S	.	?	12.6µM	25.1µM
O=C(O)c1cc[c]([Hg][Cl])cc1	.	.	?	3.16µM
Ic1c(C2=CCCCC2)[se]c2ccccc12	.	/	.[0.00818 µM]	.[0.0915 µM]
CC[C@H](CO)NC(=O)[C@@H]1C=C2c3cccc4[nH]cc(c34)C[C@@H]2N(C)C1	/	.	.	.
O=C(O)c1ccccc1-c1c2cc(Br)c(=O)cc-2oc2[c]([Hg])c(O)c(Br)cc12	.	.	?	3.98µM
O=C(c1cc2c(s1)CCCC2)N1CCC2(CC1)OCCO2	.	.	.	7.94µM
Oc1cc2c(cc1O)[C@H]1c3ccccc3CN[C@H]1CC2	.	.	.	6.31µM
CC[C@@]1(O)C(=O)OCc2c1cc1n(c2=O)Cc2cc3c(O)cccc3nc2-1	8.91µM	/	/	/
Cc1cc[c]([Sb]2[O]C([C@H](O)[C@H](O)C(=O)O)[C@@H](CO)[O]2)cc1 (stereo partly specified)	.	/	/	/
CC(C)c1cccc(O)c(=O)c1	.	/	?	12.6µM
c1ccc2c(c1)Nc1ccccc1S2	.	/	14.1µM	5.01µM
CC[C@@]1(O)C(=O)OCc2c1cc1n(c2=O)Cc2cc3ccccc3nc2-1	.	?	.	.
CC(=O)/C=C/c1ccccc1	.	/	.	.
N[C@@H](Cc1cc(O)c(O)cc1O)C(=O)O	/	.	.	.
O=c1ccc2cc(OC3OC(CO)C(O)C(O)C3O)c(O)cc2o1 (stereo unspecified)	10µM	?	.	?
O=C1C=CC(=O)c2c(O)cccc21	.	/	.	3.16µM
Oc1ccc2c3c1O[C@@H]1c4[nH]c5c(c4C[C@@]4(O)[C@@H](C2)N(CC2CC2)CC[C@]314)C[C@]1(O)[C@@H]2Cc3ccc(O)c4c3[C@@]1(CCN2CC1CC1)[C@H]5O4	/	.	.	.
O=C1NC(=O)[C@]2(Cc3ccccc3N3CCN(c4ccccc4)CC32)C(=O)N1Cc1ccccc1 (stereo partly specified)	.	.	.	31.6µM
COC(=O)[C@]1(C)CC[C@@]2(C)CC[C@@]3(C)C4=CCc5c(cc(O)c(O)c5C)[C@]4(C)CC[C@@]3(C)C2C1 (stereo partly specified)	.	/	.	.
COc1cc2c(cc1OC)[C@@]13CCN4C=C5CCO[C@H]6CC(=O)N2[C@@H]1C6[C@H]5C[C@H]43 (stereo partly specified)	.	/	/	/
SMILES	IMPase Li cell	IMPase inh	12-hLO inh	ALOX15B inhib
Oc1cc2c(cc1O)[C@H]1c3ccccc3CN[C@@H]1CC2	/	.	.	?
COCCCOc1ccnc(CS(=O)c2nc3ccccc3[nH]2)c1C (stereo unspecified)	.	/	.[0.00818 µM]	12.6µM
C[C@H]1C2C=C[C@H]1[C@@H](C(=O)O)[C@@H]2c1c2ccc(=O)c(O)c-2oc2c(O)c(O)ccc12	.	/	/	/
CC(=O)[O][Hg][c]1ccccc1	.	/	?	0.316µM
C[CH2][Hg][S]c1ccccc1C(=O)O	.	/	?	0.631µM
CCCCCCCCCCCCCC(=O)O[C@H]1[C@@H](C)[C@@]2(O)[C@@H](C=C(CO)C[C@]3(O)C(=O)C(C)=C[C@@H]23)C2C(C)(C)[C@]21OC(C)=O (stereo partly specified)	/	.	.	.
O=C(O)CN1CCN(CC(=O)O)CC(=O)[O][Hg][O]C(=O)C1	.	/	0.282µM	0.316µM
CNc1ccccc1C(=O)O	.	/	.	.
CC[C@@H]1CN2CCc3cc(OC)c(OC)cc3[C@H]2C[C@@H]1C[C@@H]1NCCc2cc(OC)c(OC)cc21	/	.	.	.
CN(C)[C@@H]1C(=O)C(C(N)=O)=C(O)[C@@]2(O)C(=O)C3=C(O)c4c(O)cccc4[C@@](C)(O)[C@H]3[C@H](O)[C@@H]12	10µM!	?	.	.
NC1=NC([S][Hg][c]2ccc(N)cc2)c2ncn([C@@H]3O[C@H](CO)[C@@H](O)[C@@H]3O)c2N1 (stereo partly specified)	.	/	/	/
O=[N+]([O-])c1ccc(O[C@@H]2O[C@H](CO)[C@@H](O)[C@H](O)[C@H]2F)c([N+](=O)[O-])c1	.	/	/	/
CCC(C)N1C(=O)NC(=O)C2(Cc3c(ccc4ccccc34)N(C)C2)C1=O (stereo unspecified)	.	.	.	5.01µM

Screens (PubChem BioAssay)
